# From PubChem BioAssay (NCI)
# This is part of a sample that, as a whole, favours compounds with a hit. Of some 79,000 tested, about 15% had one in any assay. Values without a mark were called inactive. Active and inactive are the calls of the source. Rule as the data show it: active = growth inhibition above about 70%; inactive = the rest.
# Columns and labels:
# [1] = NCI Yeast Anticancer Drug Screen. Data for the rad50 strain (AID 155);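 also: 0% = growth of vehicle-only cultures of the same strain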; conditions: S. cerevisiae rad50 strain growth inhibition; at 50.0 µM; hits give high values
# In short: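 A DNA repair-deficient yeast mutant serves as the test organism; compound-induced growth inhibition is calculated against vehicle-treated cells.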
# [2] = NCI Yeast Anticancer Drug Screen. Data for the mec2-1 strain (AID 157); conditions: S. cerevisiae mec2-1 strain, at 50.0 µM, hits give high values
# In short: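 Growth inhibition is read against vehicle-treated controls after compound exposure of the mec2-1 yeast strain, which is defective in DNA damage repair or cell cycle control.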
# [3] = NCI Yeast Anticancer Drug Screen. Data for the sgs1 mgt1 strain (AID 161);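 also: 0% = growth of cultures given vehicle only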; conditions: S. cerevisiae sgs1 mgt1 strain, at 50.0 µM, hits give high values
# In short: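 Growth of a repair-deficient yeast mutant was monitored after compound treatment and expressed as inhibition relative to vehicle-treated cultures.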
# [4] = NCI Yeast Anticancer Drug Screen. Data for the cln2 rad14 strain (AID 165);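 also: 0% = growth equal to vehicle treated cultures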; conditions: S. cerevisiae cln2 rad14 strain, at 50.0 µM, hits give high values
# In short: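 Growth inhibition, relative to vehicle-treated controls, is the read-out. The test organism is a yeast strain with defined genetic alterations, cln2 rad14.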
# [5] = NCI Yeast Anticancer Drug Screen. Data for the bub3 strain (AID 167); conditions: S. cerevisiae bub3 mutant strain, at 50.0 µM, hits give high values
# In short: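 Inhibition values come from growth of compound-treated mutant yeast normalised to vehicle-treated controls.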
# [6] = NCI Yeast Anticancer Drug Screen. Data for the mlh1 rad18 strain (AID 175); conditions: S. cerevisiae mlh1 rad18 strain growth inhibition; at 50.0 µM; hits give high values
# In short: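 Cells of a genetically altered yeast strain, deficient in DNA damage repair, were treated with compound. Their growth was then compared with that of vehicle-treated cultures to give inhibition.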
Structure (SMILES),growth inhibition [1],growth inhibition [2],growth inhibition [3],growth inhibition [4],growth inhibition [5],growth inhibition [6]
COc1cccc(N(CN2C(=O)CCC2OC)C(C)=O)c1 (stereo not given),4.2%,7.35%,12.9%,19.3%,-7.35%,-31.4%
CC1=NN(C(=O)c2ccc(Cl)cc2)C(=O)/C1=C/c1ccc(Cl)cc1,-28.6%,-47.4%,-69.2%,-19.6%,-33%,-44.2%
CC(C)OP(=O)(CCC(=O)C1(O)CCC2C3CCC4=CC(=O)CCC4(C)C3CCC21C)OC(C)C (stereo not given),11.4%,4.25%,10.3%,3.25%,0.65%,-8.6%
CC(=O)Cc1ccc2[nH]c(C)cc(=O)c2c1,-2.15%,5.25%,-0.2%,-34.4%,-7.15%,4.55%
c1ccc(SCCCCSc2ccccc2)cc1,17.1%,5.05%,-2.55%,-38%,14.1%,43%
[Cl][Pt+2][Cl].[NH-]CC(C[NH-])(Cc1ccccc1)Cc1ccccc1,-0.55%,-13.9%,-2.2%,15.1%,-18.2%,-38.6%
CCCC(C(=O)O)C(O)(CC(=O)O)C(=O)O (stereo not given),18.6%,-14.6%,11.4%,-32.1%,7.85%,-20.6%
NC(=S)NNC(=O)c1ccncc1,13.3%,-3.1%,1.8%,10.4%,3.75%,7.05%
CC(=O)[O][Ga]([Cl])[O]C(C)=O,22.2%,27.2%,34.1%,34.3%,30.3%,14.3%
Brc1c(-c2ccccc2)oc2nc3ccccc3nc12,17.2%,0.2%,0.2%,7.45%,12.6%,3.8%
N#CC1=C(c2ccccc2)NN(Cc2ccccc2)C(c2ccc(Cl)cc2)CC1=O (stereo not given),31.9%,7.25%,8.25%,-44.1%,2.6%,30.6%
C=C(C)[C@@]1(OC(=O)c2cc([N+](=O)[O-])cc([N+](=O)[O-])c2)C[C@@H]2CCCC[C@@H]21,-43.5%,-26.1%,-15.8%,5.8%,-7.9%,2.1%
CC(O)C1(O)C(O)CC(OC2c3cc4c(c(O)c3[C@@H]3C[C@@]2(C)OC32C=c3cc[nH]c3=N2)C(=O)c2cccc(O)c2C4=O)OC1C (stereo not given in full),63.5%,41.1%,60%,50.4%,52%,67.6%
CCOc1ccccc1NC(C)=O,-6.5%,6.1%,2.2%,-13.4%,-14.6%,-0.75%
COC(C)CCOC(=O)COc1ccccc1 (stereo not given),17.8%,-10%,8.35%,-11.3%,13.8%,8.3%
COc1ccc(/C=N/NC(=O)NCCCN(C)C)cc1,3.3%,-29%,-9.9%,-5%,-23.9%,-7.65%
CCCCC1CCCCC1=O (stereo not given),16.4%,-15.2%,3.1%,12.5%,-0.45%,5.1%
NCC(=O)Nc1ccc(C(=O)O)cc1,28.8%,17.1%,7.6%,4.6%,4.05%,9.1%
CC(Oc1ccccc1)C(=O)NNC(=O)OC(C)(C)C (stereo not given),-0.3%,-21.9%,-10.7%,-0.75%,-18.6%,3.9%
O=C(CSc1nnc(-c2ccc(N=Cc3ccc(Cl)cc3)cc2)o1)Nc1ccc(Cl)cc1,3.1%,-41%,-2.25%,-66%,-11.8%,0%

Structure (SMILES),growth inhibition [1],growth inhibition [2],growth inhibition [3],growth inhibition [4],growth inhibition [5],growth inhibition [6]
C=CCOC(=O)C1(O)c2ccccc2NC(=S)N1CC=C (stereo not given),1.35%,7.4%,5.2%,6.9%,10.3%,-0.8%
CCOC(=O)C1CC(=O)c2cc(OC)c(OC)cc2C1c1ccc(OC)c(OC)c1 (stereo not given),1.85%,-14.1%,0.1%,-29.7%,13.8%,-26.4%
CCCC(=O)c1ccc2c(ccc(=O)n2C)c1,12.2%,-8.75%,-5.2%,38.1%,28.8%,15.9%
Cc1ccccc1C(C#N)/C(=N/NC(N)=S)C(=O)Nc1c(C)cccc1C (stereo not given),-36.5%,-27.7%,2.5%,-12.4%,-17.2%,-31.1%
CC(=O)Oc1ccc(C2(OC(C)=O)c3ccccc3C(=O)c3ccccc32)cc1,11.5%,9.9%,34.4%,34.1%,-8.5%,31.8%
OC1C(O)C2OC(c3ccccc3)OC2C2OC(c3ccccc3)OC12 (stereo not given),7.1%,-4.85%,0.95%,0.1%,-15.4%,-2.35%
OCCNNCCO,13.3%,1.05%,-14.7%,-8.85%,15.1%,1.9%
O=[N+]([O-])c1ccc(N=Nc2ccc(O)c3c(O)cc(S(=O)(=O)O)cc23)cc1S(=O)(=O)O,30.6%,9%,6.85%,-24.8%,-11.4%,50.1%
NC(=O)CC(NC(=O)OCc1ccccc1)C(N)=O (stereo not given),8.6%,8.4%,-11.2%,-12.4%,10.8%,-14.6%
OCCNc1nc(NCCO)c2cn[nH]c2n1,0.5%,0.45%,-1.15%,-12.7%,5.75%,0.55%
O=[N+]([O-])c1ccc(Oc2cccc3ccccc23)c([N+](=O)[O-])c1,4.75%,8.55%,18.5%,-82.5%,29.1%,38.8%
CC1(C(=O)O)C(=O)Oc2c1c1ccccc1c1ccccc21 (stereo not given),15.3%,10.7%,0.75%,10.8%,16.3%,27.5%
COC(=O)NC(Nc1ccc(Cl)cc1Cl)(C(F)(F)F)C(F)(F)F,44.6%,6.7%,12.2%,20.6%,30.1%,16.6%
O=C(C[n+]1ccccc1)N/N=C(\Cc1nc2ccc([N+](=O)[O-])cc2[nH]c1=O)C(=O)Nc1cc(Cl)c(Cl)cc1Cl,24.2%,10.1%,2.5%,-27.8%,16.9%,9.35%
COc1ccc([C@@]23Oc4cc(OC)cc(OC)c4[C@]2(O)[C@H](O)[C@H](C(=O)N(C)C)[C@H]3c2ccccc2)cc1,91.8% (active),93.5% (active),92.8% (active),91.5% (active),91.3% (active),91.1% (active)
N#CCCOCCNCCSC(=O)c1ccccc1,36.8%,4.05%,12.4%,6.65%,8.45%,4.25%
O=C(OC(=O)c1cccc2ccccc12)c1cccc2ccccc12,-5.15%,-7.75%,2.3%,43.3%,12%,13.2%
CC(C)(C)OC(=O)CC(NC(=O)OC(C)(C)C)C(=O)N[C@@H]1CCCC[C@H]1C(=O)OCc1ccccc1 (stereo not given in full),8.3%,15.2%,9.55%,8.35%,14.7%,23.1%
Brc1cn2[n+](c1)[B-]n1cc(Br)c[n+]1[B-]2,0.85%,-4.6%,-3.6%,-7.65%,6.65%,12%
Cc1cccc(NC(=O)Nc2cccc(Cl)c2Cl)n1,15.9%,13.7%,13.6%,15.1%,23.9%,18.6%
